We go through 13 compounds from PubChem BioAssay (NCATS).

Inconclusive results are not listed. The source made the active and inactive calls. Unless noted, the call rests on the fitted dose curve; in most records, active means well fitted curve in the direction sought with a large enough effect; inconclusive means small, poorly fitted or top-dose-only effect, or another doubt; inactive means no such curve, though single readings can be large; an effect the other way counts as inactive or inconclusive.

A short description of experiment [1]: Quantitative High-Throughput drug screen in 47 multiple myeloma cell lines against the NCATS MIPE library collection: OPM1_PLB cell viability assay (AID 1918989). Further: nearly all actives have a fitted effect of over 40% in size. Further: potency means the concentration at half of the fitted maximal effect. The method, boiled down: (§1)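 Readout: median RLU from CellTiter-Glo after 5 min at room temperature. Preceding step was 48 h drug treatment of 500 cells/well at 37 °C, 5% CO2, with DMSO-only and media-only control wells.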

A short description of experiment [2]: Quantitative High-Throughput drug screen in 47 multiple myeloma cell lines against the NCATS MIPE library collection: U266_ATCC cell viability assay (AID 1919864). Further: nearly all actives have a fitted effect of over 35% in size. Further: potency means the concentration at half of the fitted maximal effect. Summed up: as §1
Experiment [3] in a line: Quantitative High-Throughput drug screen in 47 multiple myeloma cell lines against the NCATS MIPE library collection: XG6_PLB cell viability assay (AID 1919865). Further: nearly all actives have a fitted effect of over 40% in size. Further: potency means the concentration at half of the fitted maximal effect. The method, boiled down: as §1
The nature of experiment [4]: Quantitative High-Throughput drug screen in 47 multiple myeloma cell lines against the NCATS MIPE library collection: VP6_DJ cell viability assay (AID 1919867). Further: potency means the concentration at half of the fitted maximal effect; nearly all actives have a fitted effect of over 40% in size. Summed up:
as §1

Experiment [5] in a line: Quantitative High-Throughput drug screen in 47 multiple myeloma cell lines against the NCATS MIPE library collection: PE2_PLB cell viability assay (AID 1919869). Further: nearly all actives have a fitted effect of over 35% in size. Further: potency means the concentration at half of the fitted maximal effect. The method, boiled down:
as §1

Experiment [6] is described as follows: Quantitative High-Throughput drug screen in 47 multiple myeloma cell lines against the NCATS MIPE library collection: KMS11_JCRBsus cell viability assay (AID 1919873). Further: nearly all actives have a fitted effect of over 50% in size. Further: potency means the concentration at half of the fitted maximal effect. Summed up:
as §1

A short description of experiment [7]: Quantitative High-Throughput drug screen in 47 multiple myeloma cell lines against the NCATS MIPE library collection: KMS28BM_JCRB cell viability assay (AID 1919874). Further: nearly all actives have a fitted effect of over 35% in size. Further: potency means the concentration at half of the fitted maximal effect. Summed up: as §1
Experiment [8] in a line: qHTS drug screen for cell cycle checkpoint inhibitors in PARPi-resistant BRCA-mutant ovarian cancer cell lines. (AID 1963452; calls by dose curve). To be noted: PEO1/OlaR viability, CellTiter-Glo luminescence, 96 h, stronger effect = lower value. The method, boiled down:
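PEO1, PEO4 and PEO1/OlaR ovarian cancer cells, 600 per well, exposed 96 h at 37C to a dilution series. Viability read by CellTiter-Glo luminescence, normalized to DMSO and empty wells; activity summarized as Z-AUC.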

Experiment [9] is described as follows: Quantitative High-Throughput drug screen in 47 multiple myeloma cell lines against the NCATS MIPE library collection: SKMM1_PLB cell viability assay (AID 1919863). Further: nearly all actives have a fitted effect of over 35% in size. To be noted: SKMM1 myeloma viability, CellTiter-Glo ATP, 48 h; viability: stronger effect = lower value. The method, boiled down: as §1
Experiment [10] can be described thus: Quantitative High-Throughput drug screen in 47 multiple myeloma cell lines against the NCATS MIPE library collection: XG1_PLB cell viability assay (AID 1919866). Further: nearly all actives have a fitted effect of over 35% in size. Further: potency means the concentration at half of the fitted maximal effect. The method, boiled down:
as §1

Experiment [11] is described as follows: Quantitative High-Throughput drug screen in 47 multiple myeloma cell lines against the NCATS MIPE library collection: OPM2_DSMZ cell viability assay (AID 1919872). Further: nearly all actives have a fitted effect of over 30% in size. Further: potency means the concentration at half of the fitted maximal effect. Summed up:
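Luminescent ATP measurement with CellTiter-Glo gives viability, scaled between DMSO-only wells (100%) and media-only wells (0%). Cells, 500 per well, faced library compounds for 48 hours at 37C.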

Experiment [12] in a line: Quantitative High-Throughput drug screen in 47 multiple myeloma cell lines against the NCATS MIPE library collection: RPMI8226_ATCC cell viability assay (AID 1919871). Further: nearly all actives have a fitted effect of over 30% in size. Further: potency means the concentration at half of the fitted maximal effect. The method, boiled down:
as §1

Experiment [13] is described as follows: qHTS for identification of novel therapeutic agents for treatment of microphthalmiaassociated transcription factor (MiT) renal cell carcinoma (RCC) (AID 1963991; calls by dose curve; further: potency means the concentration at half of the fitted maximal effect;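 on z-score: curves scaled with 100% = DMSO viability and 0% = empty wells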). The conditions noted are these: CellTiter-Glo, 48 h; for z-score: stronger effect = lower value. Summed up: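 UOK109/UOK124/UOK145 (TFE3 fusions, three partners); 500 cells/well; MIPE v4.0, 1912 cpds, 11 conc.; 48 h, 37 C; CellTiter-Glo, 15 min RT; lum. Norm.: DMSO 100%, empty 0%.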

A short description of experiment [14]: Quantitative High-Throughput drug screen in 47 multiple myeloma cell lines against the NCATS MIPE library collection: PCM6_Riken cell viability assay (AID 1919870). Further: nearly all actives have a fitted effect of over 30% in size. Further: potency means the concentration at half of the fitted maximal effect. The method, boiled down:
as §1

The test system of the next experiment is 3D7. Briefly: qHTS profiling for inhibitors of Plasmodium falciparum proliferation (AID 504749).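 Further: 0% = DMSO vehicle and full inhibition = artemisinin control; nearly all actives have a fitted effect of over 60% in size.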 The conditions noted are these: P. falciparum in erythrocytes, SYBR Green DNA, 72 h; series mostly up to 28.7 µM. The method, boiled down: (§2)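 Fluorescence of SYBR Green-bound parasite DNA, read at 485/535 nm, served as the growth measure. Infected erythrocytes were cultured with compound 72 h; artemisinin (0.29 uM) and DMSO wells defined the normalization range.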

Another experiment relates to 7G8. The description is as above. To be noted: P. falciparum in erythrocytes, SYBR Green DNA, 72 h; series mostly up to 28.7 µM. The method, boiled down:
as §2

The nature of experiment [15]: Quantitative High-Throughput drug screen in 47 multiple myeloma cell lines against the NCATS MIPE library collection: UTMC2_PLB cell viability assay (AID 1919868). Further: nearly all actives have a fitted effect of over 55% in size. The conditions noted are these: CellTiter-Glo ATP luminescence, 48 h; viability (% of DMSO control): at 45.8 µM (top of the series). The method, boiled down:
as §1

Setting [16] is: measured here: PEO1 parental Z-AUC.
[17] abbreviates: TFE3-RCC UOK109 viability, measured here: UOK109 Z-AUC.
[18] abbreviates: TFE3-RCC viability, measured here: UOK124 Z-AUC.
[19] abbreviates: TFE3-RCC viability, measured here: UOK145 Z-AUC.

Regarding `CN1CCN(c2ccc([N+](=O)[O-])c3no[n+]([O-])c23)CC1`, the Potency was 18.7 µM (active) in experiment [1]; 18.7 µM (active) in experiment [2]; 20.9 µM (active) in experiment [3]; 14.8 µM (active) in experiment [4]; 23.5 µM (active) in experiment [5]; 23.5 µM (active) in experiment [6]. In addition, the Potency in [7] was 18.7 µM (active). The Z-AUC in experiment [8] is 1.21 (inactive); in experiment [8] (setting [16]), 1.82; in experiment [8] (measured here: PEO4 Z-AUC), 1.04.

As for `Cc1nc(-c2ccc(-c3ccc(C(=O)N4CCc5cc6c(cc54)C4(CCN(C)CC4)CO6)cc3)c(C)c2)no1`, the Potency entry in experiment [1], in experiment [10], in [5], in experiment [11], in experiment [6] and in experiment [7] was “inactive” in each case. In [9], the viability is 124% (inactive).

`CC=C(C)C(=O)O[C@H]1C(C)=C2[C@@H]3OC(=O)[C@@](C)(O)[C@@]3(O)[C@@H](OC(=O)CCC)C[C@](C)(OC(C)=O)[C@@H]2[C@@H]1OC(=O)CCCCCCC`: the Potency is 0.264 µM (active) in experiment [1]; 0.935 µM (active) in [2]; 0.372 µM (active) in experiment [3]; 0.0469 µM (active) in [10]; 0.264 µM (active) in experiment [5]; 0.0743 µM (active) in experiment [12]. Moreover, the values for the Potency in [11], in experiment [6] and in [7] were 0.0332 µM (active), 0.0332 µM (active) and 0.166 µM (active), respectively.

Consider `CC1=NN=C(c2ccc(N)cc2)c2cc3c(cc2C1)OCO3`, for which the Potency entry in experiment [1], in experiment [5], in experiment [12], in experiment [11], in experiment [6] and in experiment [7] was “inactive” each time. Further, in experiment [9], the viability is 125% (inactive). The z-score in experiment [13] (setting [17]) is 0.644; in [13] (setting [18]), 0.871; in [13] (setting [19]) it was 0.714.

In the case of `Cc1ccccc1-n1c(Cn2ncc3c(N)ncnc32)nc2cccc(C)c2c1=O`, the Potency in experiment [1] was 0.148 µM (active); in experiment [3] it was 0.0418 µM (active); in experiment [4], 0.166 µM (active); in [12] it was 8.33 µM (active); in experiment [11], 8.33 µM (active); in experiment [6] it was 1.05 µM (active). In addition, the Potency in experiment [13] (TFE3-RCC UOK109 viability) was 0.0526 µM (active). The Potency entry in experiment [2] is “inactive”. Also, the Z-AUC in experiment [8] was -0.794 (inactive); in experiment [8] (setting [16]) it was -0.62; in [8] (measured here: PEO4 Z-AUC), -0.742. Besides, the z-score in [13] (setting [17]) was -1.3; in [13] (setting [18]) it was -1.03; in [13] (setting [19]) it was -1.02.

Regarding `COCC1(CO)C(=O)C2CCN1CC2` (stereo not given), the Potency in [1] was 2.09 µM (active); in experiment [2], 2.96 µM (active); in experiment [3] it was 1.66 µM (active); in [10] it was 20.9 µM (active); in [5], 2.96 µM (active); in [12], 20.9 µM (active). In addition, the values for the Potency in [11], in experiment [6] and in experiment [7] were 11.8 µM (active), 7.43 µM (active) and 23.5 µM (active), respectively. The Z-AUC was 0.503 (inactive) in experiment [8], 0.336 in [8] (setting [16]) and 0.128 in [8] (measured here: PEO4 Z-AUC).

For `CC(C)N[C@@H]1CCn2c(=O)[nH]c3cccc(c32)[C@@H]1O`, the Potency in experiment [1] was 11.8 µM (active); in [2] it was 1.66 µM (active); in [3] it was 2.35 µM (active); in [10], 3.32 µM (active); in [5], 4.18 µM (active).

Take `Cc1c(C(=O)c2cccc3ccccc23)c2cccc3c2n1[C@H](CN1CCOCC1)CO3`: the Potency was 23.5 µM (active) in [1]; 18.7 µM (active) in experiment [2]; 23.5 µM (active) in experiment [5]; 23.5 µM (active) in experiment [12]; 23.5 µM (active) in [11]; 23.5 µM (active) in experiment [6]. Besides, the Potency in [7] was 23.5 µM (active). Further, the Potency result in experiment [10] and in [14] was “inactive” each time.

On to `CC(C)(C)c1cc(C=C(C#N)C#N)cc(Br)c1O`, for which the Potency is 9.35 µM (active) in experiment [1]; 26.4 µM (active) in [2]; 14.8 µM (active) in experiment [3]; 11.8 µM (active) in [10]; 5.26 µM (active) in experiment [5]. The Z-AUC in experiment [8] was 1.28 (inactive); in [8] (setting [16]), 1.11; in experiment [8] (measured here: PEO4 Z-AUC), 0.988.

In the case of `CC(=O)OCC1=C(C(=O)O)N2C(=O)[C@@H](N)[C@@H]2SC1`, the Potency entry in experiment [1], in experiment [2], in [3], in experiment [5], in experiment [14] and in experiment [11] was “inactive” throughout. For the same compound, the Potency entry (in experiment [6]; in experiment [7]; with 3D7; in the experiment on 7G8) was “inactive” each time. Further, the z-score in experiment [13] (setting [17]) is -1.76; in [13] (setting [18]), 0.735; in [13] (setting [19]), 1.3.

Turning to `CCCC[N+]1(C)[C@H]2CC(OC(=O)[C@H](CO)c3ccccc3)C[C@H]1[C@H]1O[C@H]12` (stereo not given in full), the Potency result in experiment [1], in experiment [2], in [3], in [15], in experiment [5] and in experiment [14] was “inactive” each time. Moreover, the Potency entry in experiment [12], in [11] and in experiment [7] was “inactive” each time. The Z-AUC in experiment [8] was 1.48 (inactive); in experiment [8] (setting [16]) it was 1.34; in experiment [8] (measured here: PEO4 Z-AUC) it was 1.36. For the same compound, the z-score in [13] (setting [17]) is 0.529; in experiment [13] (setting [18]), 0.336; in [13] (setting [19]) it was 0.453.

For `C=C[C@@H]1CN2CCC1C[C@H]2[C@H](O)c1ccnc2ccccc12` (stereo not given in full), the Potency in experiment [1] was 16.6 µM (active); in experiment [2], 20.9 µM (active); in experiment [10], 16.6 µM (active); in experiment [4], 26.4 µM (active); in experiment [5] it was 20.9 µM (active); in experiment [14] it was 14.8 µM (active). For the same compound, in experiment [12], the Potency is 18.7 µM (active).

With `COc1cccc2c1[C@]13CCN(CC4CC4)[C@H](C2)[C@]1(OC)CCC(=O)C3`, the Potency entry in experiment [1], in experiment [2], in [3], in experiment [5], in experiment [11] and in experiment [6] was “inactive” in each case. Further, the Potency entry in experiment [7] is “inactive”. The Potency in [4] is 20.9 µM (active). In addition, the z-score came out at 0.6 in experiment [13] (setting [17]), 0.387 in [13] (setting [18]) and 0.213 in experiment [13] (setting [19]).
